About 79,000 compounds went through this panel and 15% of them were active in at least one assay; those are over-represented in the sample as a whole. Calls of active or inactive are those of the source. Rule as the data show it: active = growth inhibition above about 70%; inactive = the rest.
Legend:
[1] = NCI Yeast Anticancer Drug Screen. Data for the wt1 strain (AID 149);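 also: 0% = growth of vehicle-treated wt1 cultures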; details: S. cerevisiae wt1 strain (SPY 50644) growth inhibition, stronger effect = higher value
Procedure, shortened: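 Vehicle-normalised growth inhibition; strain wt1; compound exposure.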

[2] = NCI Yeast Anticancer Drug Screen. Data for the rad50EPP+ strain (AID 151);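 also: 0% = growth of vehicle-treated control cultures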; details: S. cerevisiae rad50 mutant strain, stronger effect = higher value
Procedure, shortened: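 Strain rad50EPP+; compound exposure; % growth inhibition vs vehicle.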

[3] = NCI Yeast Anticancer Drug Screen. Data for the mgt1 strain (AID 153); details: S. cerevisiae mgt1 mutant growth inhibition, stronger effect = higher value
Procedure, shortened: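 Read-out: yeast growth inhibition vs vehicle control. Strain mgt1, drawn from a panel altered in DNA damage repair or cell cycle control.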

[4] = NCI Yeast Anticancer Drug Screen. Data for the rad50 strain (AID 155);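 also: 0% = growth of vehicle-only cultures of the same strain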; details: S. cerevisiae rad50 strain growth inhibition, stronger effect = higher value
Procedure, shortened: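 A DNA repair-deficient yeast mutant serves as the test organism; compound-induced growth inhibition is calculated against vehicle-treated cells.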

[5] = NCI Yeast Anticancer Drug Screen. Data for the mec2-1 strain (AID 157); details: S. cerevisiae mec2-1 strain, stronger effect = higher value
Procedure, shortened: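 Cells of the genetically defined mec2-1 yeast strain are incubated with test compound. Inhibition of growth is calculated against vehicle-treated controls.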

[6] = NCI Yeast Anticancer Drug Screen. Data for the rad14 strain (AID 159);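 also: 0% = growth of vehicle-treated control cultures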; details: S. cerevisiae rad14 strain growth inhibition, stronger effect = higher value
Procedure, shortened: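 Vehicle-treated cultures served as the baseline for growth inhibition of a DNA repair-mutant yeast strain exposed to each compound.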

[7] = NCI Yeast Anticancer Drug Screen. Data for the sgs1 mgt1 strain (AID 161);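 also: 0% = growth of cultures given vehicle only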; details: S. cerevisiae sgs1 mgt1 strain, stronger effect = higher value
Procedure, shortened: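 Mutant yeast exposed to compound; growth scored against vehicle-only wells.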

[8] = NCI Yeast Anticancer Drug Screen. Data for the CLN2oe strain (AID 163);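 also: 0% = growth of vehicle-only control cultures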; details: S. cerevisiae CLN2oe strain, stronger effect = higher value
Procedure, shortened: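 Strain altered in cell-cycle control, incubated with compound; growth compared to solvent-treated controls.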

[9] = NCI Yeast Anticancer Drug Screen. Data for the cln2 rad14 strain (AID 165);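 also: 0% = growth equal to vehicle treated cultures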; details: S. cerevisiae cln2 rad14 strain, stronger effect = higher value
Procedure, shortened: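 The screen exposed genetically defined yeast (cln2 rad14) to test compounds and scored growth inhibition relative to vehicle-treated controls.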

[10] = NCI Yeast Anticancer Drug Screen. Data for the bub3 strain (AID 167); details: S. cerevisiae bub3 mutant strain, stronger effect = higher value
Procedure, shortened: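 Inhibition values come from growth of compound-treated mutant yeast normalised to vehicle-treated controls.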

[11] = NCI Yeast Anticancer Drug Screen. Data for the wt2 strain (AID 169);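 also: 0% = growth of vehicle-treated yeast cultures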; details: S. cerevisiae wt2 strain growth inhibition, stronger effect = higher value
Procedure, shortened: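 Steps: yeast strain treated with compound; growth recorded; inhibition calculated relative to cultures given vehicle alone.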

[12] = NCI Yeast Anticancer Drug Screen. Data for the mlh1 strain (AID 171);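 also: 0% = growth of vehicle-treated control cultures of the same strain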; details: S. cerevisiae mlh1 strain growth inhibition, stronger effect = higher value
Procedure, shortened: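 Yeast screen: mutant strain plus compound, growth scored against vehicle control wells.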

[13] = NCI Yeast Anticancer Drug Screen. Data for the sgs1 strain (AID 173);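 also: 0% = growth of vehicle-only control cultures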; details: S. cerevisiae sgs1 mutant, stronger effect = higher value
Procedure, shortened: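 Inhibition of yeast growth served as the measure. The mutant strain was treated with each compound, and growth was normalised to cultures receiving vehicle alone.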

[14] = NCI Yeast Anticancer Drug Screen. Data for the mlh1 rad18 strain (AID 175); details: S. cerevisiae mlh1 rad18 strain growth inhibition, stronger effect = higher value
Procedure, shortened: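 Compound-treated yeast growth, normalised to vehicle controls. Strain bears defined DNA repair mutations.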

[15] = NCI Yeast Anticancer Drug Screen. Data for the rad18 strain (AID 177); details: S. cerevisiae rad18 mutant growth inhibition, stronger effect = higher value
Procedure, shortened: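 Inhibition values reflect reduced yeast growth compared with vehicle-treated controls, using a strain engineered with a DNA damage repair defect.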

[16] = at 5.0 µM (retest, dose inferred, filed as 0.5)
[17] = at 50.0 µM (retest, dose inferred, filed as 5.0)

Measured: growth inhibition

C/C(=N\N=C(N)N)C(CN1CCOCC1)C(c1ccccc1)c1c(O)c2ccccc2oc1=O (stereo not drawn)
active: [4]; [16] 78% | [4]; [17] 78% | [4]; at 50.0 µM 86.5% | [4]; at 100.0 µM 94% | [5]; at 50.0 µM 80.7% | [6]; at 100.0 µM 93% | [7]; [16] 88% | [7]; [17] 88% | [7]; at 50.0 µM 86% | [9]; at 50.0 µM 85.5% | [10]; at 50.0 µM 77.8% | [11]; at 100.0 µM 95% | [12]; at 100.0 µM 96% | [13]; at 100.0 µM 97% | [15]; at 100.0 µM 93%
inactive: [1]; at 1.2 µM 2% | [1]; at 3.7 µM -2% | [1]; at 11.0 µM -3% | [1]; at 33.0 µM 3% | [1]; at 100.0 µM 42% | [2]; at 1.2 µM -6% | [2]; at 3.7 µM -3% | [2]; at 11.0 µM -6% | [2]; at 33.0 µM -3% | [2]; at 100.0 µM 10% | [3]; at 1.2 µM 1% | [3]; at 3.7 µM -2% | [3]; at 11.0 µM 0% | [3]; at 33.0 µM 37% | [3]; at 100.0 µM 48% | [4]; at 1.2 µM 3% | [4]; at 3.7 µM 5% | [4]; at 11.0 µM -15% | [4]; at 33.0 µM 21% | [5]; at 1.2 µM 1% | [5]; at 3.7 µM 1% | [5]; [16] 59% | [5]; at 11.0 µM -3% | [5]; at 33.0 µM 8% | [5]; [17] 59% | [5]; at 100.0 µM 51% | [6]; at 1.2 µM 4% | [6]; at 3.7 µM 1% | [6]; at 11.0 µM -2% | [6]; at 33.0 µM 6% | [8]; at 1.2 µM 0% | [8]; at 3.7 µM 7% | [8]; at 11.0 µM 2% | [8]; at 33.0 µM 18% | [8]; at 100.0 µM 48% | [9]; [16] 7% | [9]; [17] 7% | [10]; at 1.2 µM 5% | [10]; at 3.7 µM 4% | [10]; [16] 31% | [10]; at 11.0 µM 18% | [10]; at 33.0 µM 47% | [10]; [17] 31% | [10]; at 100.0 µM 43% | [11]; at 1.2 µM -1% | [11]; at 3.7 µM 0% | [11]; at 11.0 µM 0% | [11]; at 33.0 µM 35% | [12]; at 1.2 µM -2% | [12]; at 3.7 µM -8% | [12]; at 11.0 µM -7% | [12]; at 33.0 µM 40% | [13]; at 1.2 µM -1% | [13]; at 3.7 µM -3% | [13]; at 11.0 µM 0% | [13]; at 33.0 µM 42% | [14]; [16] 57% | [14]; [17] 57% | [14]; at 50.0 µM 49.2% | [15]; at 1.2 µM -3% | [15]; at 3.7 µM -9% | [15]; at 11.0 µM -12% | [15]; at 33.0 µM 13%
